# Reference: PubChem BioAssay (Tox21)
# Records with an inconclusive call do not appear. The source made the active and inactive calls. Calls come from the whole dose curve; as a rule, active = well fitted activation curve with a large enough effect in the repeat runs; inconclusive = weak or mixed curves; inactive = flat fitted curve, though single readings scatter.
# Experiment: A CellTox Green Cytotoxicity Assay to monitor cytotoxicity in HEK293 cells - 16 hour (AID 1224888); note: nearly all actives have a fitted effect of over 35% in size
# Conditions: CellTox Green fluorescence; series mostly up to 76.8 µM; activity change: at the top concentration
# Text: National Center for Advancing Translational Sciences [NCATS]
# NIH Chemical Genomics Center [NCGC]
# U.S. Environmental Protection Agency [EPA]
# National Institutes of Environmental Health Sciences [NIEHS]
# National Toxicology Program [NTP]
# Cell-based models are critical for drug discovery. Determining the natural cytotoxic effects resulting from test compounds is an essential research activity. A CellTox Green Cytotoxicity Assay to monitor cytotoxicity in real time of continues cell culture during 40 hours of the compound treatment was used to screen Tox21 10K library compounds in Hek293 cells. CellTox Green Cytotoxicity Assay is a nonlytic, homogeneous, biofluorescent method to measure cytotoxicity in cell culture after experimental manipulation. The assay system uses a proprietary asymmetric cyanine dye that is excluded from viable cells but preferentially stains the dead cell's DNA. […] Viable cells produce no appreciable increases in fluorescence. Therefore, the fluorescence signal produced by the binding interaction with dead cell DNA is proportional to cytotoxicity.
# The mixture of Hek293 cell suspension and reagents were dispensed at 600cells/6 ul/well in 1536-well tissue culture treated black solid bottom plates using a Multidrop dispenser. After the assay plates were incubated at a 37 C/5% CO2 incubator for 5 hours, 23 nL of compounds dissolved in DMSO, positive and negative controls was transferred to the assay plate by a pintool work station. The plates were incubated at 37 C for 40 hours. The fluorescence intensity were measured at 0h, 8h, 16h, 24h, 32h and 40h time points using ViewLux plate reader during compound treatment.
# % is set by controls: 0 for no effect and ±100 for the full control effect; potency is the fitted concentration of half-maximal effect.
Structure (SMILES),Potency,activity change
C[C@@H]1CN(CCCn2c3ccccc3c3ccccc32)C[C@H](C)N1,21.3 µM (active),–
C[C@@H]1CC(=O)NN=C1c1ccc(NN=C(C#N)C#N)cc1,inactive,–
CC1(C)S[C@@H]2[C@H](NC(=O)C(c3ccccc3)S(=O)(=O)O)C(=O)N2[C@H]1C(=O)O (stereo not given in full),–,"0.211% [at 35.3 µM, active compounds read high] (inactive)"
CCOC(=O)c1ccc(O)c(O)c1,–,"-10.9% [at 35.3 µM, active compounds read high] (inactive)"
O=C(O)C[C@H](NC(=O)OCc1ccccc1)C(=O)O,–,-12.1% (inactive)
c1cc(N(CC2CO2)CC2CO2)ccc1Cc1ccc(N(CC2CO2)CC2CO2)cc1 (stereo not given),–,3.4% (inactive)
O=c1[nH]c2ccc(Cl)cc2o1,–,-0.49% (inactive)
O=C(OCC(O)CO)c1ccccc1Nc1ccnc2cc(Cl)ccc12 (stereo not given),–,"1.39% [at 35.3 µM, active compounds read high] (inactive)"
CC(C)Nc1cccnc1N1CCN(C(=O)c2cc3cc(NS(C)(=O)=O)ccc3[nH]2)CC1,–,"-11.6% [at 35.3 µM, active compounds read high] (inactive)"
CC(=O)NC1(c2cccc(F)c2)CCN(CC[C@@]2(c3ccc(Cl)c(Cl)c3)CN(c3ccccc3)C(=O)CO2)CC1,–,3.16% (inactive)
OC(CCN1CCCC1)(c1ccccc1)C1CCCCC1 (stereo not given),–,"0.167% [at 35.3 µM, active compounds read high] (inactive)"
CCCCN(CCN(CCCC)C(=O)N1CCOCC1)C(=O)N1CCOCC1,–,"3.35% [at 35.3 µM, active compounds read high] (inactive)"
CCN(CC)CCNC(=O)COc1ccc(OC)cc1,–,"1.42% [at 35.3 µM, active compounds read high] (inactive)"
C=C/C(C)=C/C/C=C(\C)CCC=C(C)C,–,4.3% (inactive)
CC(C)(C)CC(=O)OCC(=O)[C@@]1(O)CC[C@H]2[C@@H]3CCC4=CC(=O)C=C[C@]4(C)[C@H]3[C@@H](O)C[C@@]21C,–,"3.46% [at 35.3 µM, active compounds read high] (inactive)"
Oc1cccc(Nc2ccccc2)c1,–,2.11% (inactive)
COC(=O)CS,–,-2.63% (inactive)
CC1=C(Br)C(=O)C(Br)=C/C1=C(/c1ccccc1S(=O)(=O)O)c1cc(Br)c(O)c(Br)c1C,–,"-7.61% [at 35.3 µM, active compounds read high] (inactive)"
C=CCc1ccccc1OCC(O)CNC(C)C (stereo not given),–,"6.52% [at 35.3 µM, active compounds read high] (inactive)"
C=C1CCC2CC1C2(C)C (stereo not given),–,-0.0147% (inactive)

Structure (SMILES),Potency,activity change
C=COCC(C)C,–,-34.3% (inactive)
CC1=Nc2ccc3ccccc3c2C1(C)C,–,17.6% (inactive)
Oc1c(I)cc(I)c2cccnc12,–,"-4.06% [at 35.3 µM, active compounds read high] (inactive)"
COc1ncnc(NS(=O)(=O)c2ccc(N)cc2)c1OC,–,"1.45% [at 35.3 µM, active compounds read high] (inactive)"
CCOC(C)=O,–,-2.82% (inactive)
CCC=CC#N,–,-5.99% (inactive)
CC(C)=CC(=O)C=C(C)C,–,8.39% (inactive)
O=c1c(O)c(-c2ccc(O)cc2)oc2cc(O)cc(O)c12,inactive,–
CC(=O)c1ccc([N+](=O)[O-])cc1,–,-12.7% (inactive)
O=C(O)CCC(=O)C(=O)O,–,-9.85% (inactive)
Oc1cc2c(cc1O)[C@H]1c3ccc(O)c(O)c3OC[C@@]1(O)C2,49.6 µM (active),–
CC(=O)Nc1cc(S(=O)(=O)O)cc2cc(S(=O)(=O)O)c(N=Nc3ccccc3)c(O)c12,–,-34.2% (inactive)
C[C@H]1C[C@H](O)c2ccsc2S1(=O)=O,–,"-13% [at 35.3 µM, active compounds read high] (inactive)"
COc1ccccc1NC(=O)c1cc2ccccc2cc1O,–,-6.86% (inactive)
CCn1cc(C(=O)O)c(=O)c2cc(F)c(N3CCNCC3)cc21,–,"-1.95% [at 35.3 µM, active compounds read high] (inactive)"
CCCCCCCCCI,–,-6.51% (inactive)
Cc1ccc(OC(=O)c2ccccc2O)cc1,–,18.1% (inactive)
Oc1ccc(Cl)c2cccnc12,–,"4.45% [at 35.3 µM, active compounds read high] (inactive)"
O=C(/C=C/c1ccccc1)OCCc1ccccc1,–,6.2% (inactive)
CCCC(=O)C(=O)O,–,14.4% (inactive)
